Laboratory results from the supplement of paper PMC13380429.

Key:
[1] = system: Vero E6 infected with SARS-CoV-2; experiment: morphology score (similarity to uninfected cells); higher = more like uninfected cells; details: 24 h
[2] = system: Vero E6 infected with SARS-CoV-2; experiment: SARS-CoV-2 infection rate relative to infected DMSO; higher = more infection, active = 60 or less; details: 24 h

Row | SMILES | morphology score [1] | SARS-CoV-2 infection rate [2]
1 | c1cc(Cc2cnc[nH]2)ccn1 [immethridine] (10 µM) | 0.158 | 109% (inactive)
2 | CSc1ccc(C(=O)c2[nH]c(=O)[nH]c2C)cc1 [enoximone] (10 µM) | 0.104 | 88.5% (inactive)
3 | COc1cc2c(NC3CCN(C)CC3)nc(N3CCCN(C)CC3)nc2cc1OCCCN(C)C (10 µM) | 0.124 | 116% (inactive)
4 | COC(=O)N1CC[C@@H]2[C@H]1CCC[C@@]2(O)C#Cc1cccc(C)c1 [mavoglurant] (10 µM) | -0.125 | 112% (inactive)
5 | CCCC[P+](CCCC)(CCCC)Cc1ccc(NC(=O)[C@H](Cc2ccc3ccccc3c2)N/C(=N/C2CCCCC2)NC2CCCCC2)cc1 (10 µM) | 0.122 | 92% (inactive)
6 | C[N+](C)(C)CCCCCNCC12CC3CC(CC(C3)C1)C2 (10 µM) | -0.0308 | 112% (inactive)
7 | COc1cc(NS(=O)(=O)c2ccc(N)cc2)ncn1 [sulfamonomethoxine] (10 µM) | 0.102 | 89.5% (inactive)
8 | CCC(=O)N1CCN(c2ccc(-n3c(=O)ccc4cnc5ccc(-c6cnc7ccccc7c6)cc5c43)cc2C(F)(F)F)CC1 [torin-1] (10 µM) | -0.0739 | 107% (inactive)
9 | Oc1ccc(Cl)c2c1CCC2 [chlorindanol] (10 µM) | 0.109 | 102% (inactive)
10 | N[C@@H](Cc1ccc(Cl)cc1)C(=O)O (racemic) [fenclonine-(+/-)] (10 µM) | 0.00322 | 109% (inactive)
11 | CCCCCCCCCCCCCCCCCCCCCCCCCCCCO [1-octacosanol] (10 µM) | 0.118 | 100% (inactive)
12 | CC(C)(C)[C@H]1CC[C@H](CC2=C(O)C(=O)c3ccccc3C2=O)CC1 [buparvaquone] (0.833333 µM) | 0.0418 | 94% (inactive)
13 | NC(=O)c1cnc(N[C@@H]2CCCC[C@@H]2N)nc1Nc1cccc(-n2nccn2)c1 (10 µM) | 0.582 | 17.5% (active)
14 | COc1cc2ncnc(Nc3cccc(Cl)c3F)c2cc1OC(=O)N1CCN(C)C[C@H]1C (10 µM) | -0.178 | 114% (inactive)
15 | COc1cccc(Nc2c(C(N)=O)cnc3c(C)cc(S(=O)(=O)c4cccc(C(=O)N(C)C)c4)cc23)c1 (10 µM) | 0.345 | 91% (inactive)
16 | CC(C)[C@H](C(=O)Nc1ccc(C(=O)NO)cc1)c1ccccc1 (10 µM) | 0.0602 | 104% (inactive)
17 | Cc1ccccc1OCC(O)CO (configuration not stated) [mephenesin] (10 µM) | 0.141 | 99.5% (inactive)
18 | CC(C)c1cc(C(C)C)c(CC(=O)NS(=O)(=O)Oc2c(C(C)C)cccc2C(C)C)c(C(C)C)c1 [avasimibe] (10 µM) | 0.0222 | 110% (inactive)
19 | N.N.[Cl][Pt][Cl] [cisplatin] (10 µM) | 0.0556 | 111% (inactive)

Row | SMILES | morphology score [1] | SARS-CoV-2 infection rate [2]
20 | Cc1ccnc(NC(=O)C(C)c2cccc(C(=O)c3ccccc3)c2)c1 (configuration not stated) [piketoprofen] (10 µM) | -0.109 | 107% (inactive)
21 | C[C@]12CCC(=O)C[C@@H]1CC[C@@H]1[C@@H]2CC[C@]2(C)C=CC[C@@H]12 [androstenone] (10 µM) | -0.064 | 112% (inactive)
22 | Cc1nc(Nc2ncc(C(=O)Nc3c(C)cccc3Cl)s2)cc(N2CCN(CCO)CC2)n1 [dasatinib] (0.833333 µM) | -0.0371 | 95.5% (inactive)
23 | O=C(O)[C@H]1CN(C/C=C/P(=O)(O)O)CCN1 [midafotel] (10 µM) | 0.0949 | 89% (inactive)
24 | O=C/C=C/c1ccccc1 [cinnamaldehyde] (10 µM) | -0.0291 | 104% (inactive)
25 | CC(=O)NCC(=O)N[C@H](CCC(=O)O)C(=O)O [N-acetylglycyl-D-glutamic-acid] (10 µM) | 0.127 | 98% (inactive)
26 | O=C1C(CC[S+]([O-])c2ccccc2)C(=O)N(c2ccccc2)N1c1ccccc1 (configuration not stated) [sulfinpyrazone] (10 µM) | 0.0498 | 108% (inactive)
27 | O=c1[nH]cnc2c1ncn2[C@H]1CC[C@@H](CO)O1 [didanosine] (10 µM) | 0.186 | 112% (inactive)
28 | NC(=O)[C@@H]1CC[C@@H]2CN1C(=O)N2OS(=O)(=O)O [avibactam] (10 µM) | 0.0638 | 108% (inactive)
29 | CCc1nn(CCCN2CCN(c3cccc(Cl)c3)CC2)c(=O)n1CCOc1ccccc1 [nefazodone] (10 µM) | 0.0652 | 106% (inactive)
30 | O=C(OC(C(F)(F)F)C(F)(F)F)N1CCC(C(O)(c2ccc3c(c2)OCO3)c2ccc3c(c2)OCO3)CC1 (10 µM) | 0.159 | 93.5% (inactive)
31 | O=C(Nc1ccccc1)c1ccccc1O [salicylanilide] (10 µM) | -0.148 | 110% (inactive)
32 | CCOC(=O)Nc1ccc(NCc2c(C)cc(C)cc2C)cc1N (10 µM) | -0.0161 | 108% (inactive)
33 | CC(C)c1c(NC(=O)Nc2ccc(Cl)cc2)c(=O)n(-c2ccccc2)n1C (10 µM) | 0.0113 | 112% (inactive)
34 | CN(C(=O)c1ccc(F)cc1C(F)(F)F)C1CCN(c2nnc(-c3ccnn3C)c3ccccc23)CC1 [taladegib] (10 µM) | 0.0832 | 102% (inactive)
35 | Cc1cccc(Oc2cnc(=O)[nH]c2)c1 [tolimidone] (10 µM) | 0.147 | 106% (inactive)
36 | O=[N+]([O-])O[C@@H]1CO[C@H]2[C@@H]1OC[C@@H]2O [isosorbide-mononitrate] (10 µM) | -0.103 | 110% (inactive)
37 | CC#CCOC(=O)c1c(C)nc2sc3c(c2c1N)CCC(O)C3 (configuration not stated) (10 µM) | 0.151 | 93% (inactive)
38 | COc1cccc2c1C(=O)c1c(O)c3c(c(O)c1C2=O)C[C@@](O)(/C(CO)=N/NC(=O)CCCCCN1C(=O)C=CC1=O)C[C@@H]3O[C@H]1C[C@H](N)[C@H](O)[C@H](C)O1 [aldoxorubicin] (0.833333 µM) | -0.0766 | 109% (inactive)

Row | SMILES | morphology score [1] | SARS-CoV-2 infection rate [2]
39 | C#C[C@]1(O)CC[C@H]2[C@@H]3CCC4=CC(=O)CC[C@@H]4[C@H]3CC[C@@]21CC [norgestrel] (10 µM) | 0.191 | 102% (inactive)
40 | CC(C)(CO)CCCCCCC(C)(C)CO [gemcadiol] (10 µM) | 0.124 | 98.5% (inactive)
41 | CNC[C@H](O)c1ccc(O)c(O)c1 [epinephrine] (10 µM) | 0.0378 | 104% (inactive)
42 | O=C(O)CCNC(=O)c1ccccc1 [betamipron] (10 µM) | 0.00831 | 118% (inactive)
43 | N=C1NC(=O)/C(=C/c2ccc(O)cc2)S1 [mirin] (10 µM) | -0.0277 | 112% (inactive)
44 | Cc1cccc(-c2[nH]c(C(C)(C)C)nc2-c2ccc3nccnc3c2)n1 (10 µM) | -0.0319 | 100% (inactive)
45 | Cc1nc2n(c(=O)c1CCN1CCC(c3noc4cc(F)ccc34)CC1)CCCC2O (configuration not stated) [paliperidone] (10 µM) | 0.08 | 108% (inactive)
46 | COc1cc(N)c(Cl)cc1C(=O)N[C@@H]1CCN(CCCOc2ccc(F)cc2)C[C@@H]1OC (racemic) [cisapride] (10 µM) | -0.0266 | 112% (inactive)
47 | NCCC[C@H](N)C(=O)O [ornithine] (10 µM) | 0.101 | 96.5% (inactive)
48 | CC(=O)[C@H]1CC[C@H]2[C@@H]3CC=C4C[C@@H](O)CC[C@]4(C)[C@H]3CC[C@]12C [pregnenolone] (10 µM) | -0.283 | 112% (inactive)
49 | CCCCCCCCCCCCCCCCCCCCCC(=O)Nc1ccn([C@@H]2O[C@H](CO)[C@@H](O)[C@@H]2O)c(=O)n1 [enocitabine] (10 µM) | 0.135 | 94.5% (inactive)
50 | COc1ccc(/C=C/C(=O)/C=C(O)/C=C/c2ccc(OC)c(OC)c2)cc1OC (10 µM) | 0.335 | 80.5% (inactive)
51 | O=P(O)(NCCCl)NCCCl [palifosfamide] (10 µM) | -0.0297 | 107% (inactive)
52 | O=C1NCCN1c1ncc([N+](=O)[O-])s1 [niridazole] (10 µM) | 0.233 | 95% (inactive)
53 | Nc1ccncc1N [amifampridine] (10 µM) | 0.0643 | 92% (inactive)
54 | CCC(=O)O[C@]1(C(=O)CO)CC[C@H]2[C@@H]3CCC4=CC(=O)CC[C@]4(C)[C@H]3CC[C@@]21C (10 µM) | 0.188 | 102% (inactive)
55 | CCCN1CCO[C@@H]2c3cc(O)ccc3OC[C@H]21 (10 µM) | 0.173 | 87% (inactive)
56 | COc1cc2nc(N3CCCN(C)CC3)nc(NC3CCN(Cc4ccccc4)CC3)c2cc1OC (0.833333 µM) | 0.456 | 73.5% (inactive)
